Screens (PubChem BioAssay)
The list is not random: actives were taken first. Their share in the collection is about 19%.
TDP1 cell noCPT: qHTS for Inhibitors of human tyrosyl-DNA phosphodiesterase 1 (TDP1): qHTS in cells in absence of CPT; DT40 Tdp1-/- hTDP1 cells, no CPT, ATP luminescence, 48 h; Potency, µM (doses to about 46.2 µM), usual class: inhibitors; 420,000 tested, 15% active; note: nearly all actives have a fitted effect of over 55% in size
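DT40 Tdp1-/-;hTDP1 cells, no CPT (DMSO vehicle only), 400 cells/well; compounds pin-transferred; ≥48 hr, 37 °C; CellTiter-Glo 30 min RT dark, luminescence read.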
KB-V1 cytotox: qHTS assay for MDR1-selective chemotherapeutics: Primary screen using the drug-selected MDR subline cells KB-V1; Potency, µM (titrated, usually from 46.1 µM), actives largely listed as cytotoxic; AID 1347076, 2019; KB-V1 MDR cells viability, CellTiter-Glo, 72 h; 400,000 tested, 3.4% active; note: nearly all actives have a fitted effect of over 60% in size
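In this primary screen, KB-V1 cells overexpressing P-gp are incubated with library compounds (lowest to highest concentration) for 72 h at 37 degrees C before a luminescent ATP viability read.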
HT1080 IDH1KD tx: qHTS for induction of synthetic lethality in tumor cells producing 2HG: qHTS for the HT-1080-IDH1KD cell line | HT-1080 IDH1 knockdown viability, ATP luminescence, 48 h | 360,000 tested, 2% active | Potency, µM (series often up to 46.1 µM), most hits filed as cytotoxic
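HT-1080-IDH1KD cells (IDH1 knocked down), 750/well in RPMI with 5% FBS, treated with compound 48 h at 37 degrees C. Viability by CellTiter-Glo luminescence, normalised to DMSO and no-cell wells; concentration-response curves classed.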
DT40 TDP1 CPT: qHTS for Inhibitors of human tyrosyl-DNA phosphodiesterase 1 (TDP1): qHTS in cells in presence of CPT; chicken DT40 Tdp1-/-;hTDP1 cells + 20 nM CPT, ATP luminescence, 48 h; Potency, µM (doses to about 46.2 µM), hits mostly inhibitors; 420,000 tested, 12% active; note: nearly all actives have a fitted effect of over 55% in size
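Cell growth measured by CellTiter-Glo luminescence after a minimum 48 h, 37 C compound exposure with 20 nM CPT in Tdp1-knockout DT40 cells stably expressing hTDP1, seeded 400/well; qHTS titration format.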
KB-3-1 tox: qHTS assay for MDR1-selective chemotherapeutics: Primary screen using the parental adenocarcinoma cell KB-3-1; KB-3-1 viability, CellTiter-Glo ATP luminescence, 72 h; Potency, µM (titrated, usually from 46.1 µM), most hits filed as cytotoxic; 400,000 tested, 1.4% active; AID 1347075, 2019; note: nearly all actives have a fitted effect of over 60% in size
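KB-3-1 parental drug-naive adenocarcinoma cells in DMEM/10% FBS, incubated 72 h at 37 C with pin-transferred compounds across a concentration series. Viability by CellTiter-Glo luminescence; concentration-response curves fitted after normalization.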
HT1080NT lethal: qHTS for induction of synthetic lethality in tumor cells producing 2HG: qHTS for the HT-1080-NT fibrosarcoma cell line. HT-1080-NT fibrosarcoma viability, CellTiter-Glo ATP luminescence, 48 h. Potency, µM (top dose mostly 46.1 µM), usual class: cytotoxic. 360,000 tested, 1.6% active. AID 686970, 2013;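 note: NT is the 2HG producing partner of a matched IDH1 knockdown line; nearly all actives have a fitted effect of over 55% in size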
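Viability by CellTiter-Glo luminescence after 48 h compound exposure at 37C of HT-1080-NT cells (750/well, RPMI, 5% FBS). % activity scaled between DMSO wells and medium-only wells, then curve-fitted and categorized by curve class.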
Numbers stand for hits; - = inactive; ? = inconclusive; . = no result given; [ ] = remark or other dose. Calls come from the whole dose curve; as a rule, active = well fitted curve in the direction sought with a large enough effect; inconclusive = small, poorly fitted or top-dose-only effect, or another doubt; inactive = no such curve, though single readings can be large; an effect the other way counts as inactive or inconclusive.

SMILES | TDP1 cell noCPT | KB-V1 cytotox | HT1080 IDH1KD tx | DT40 TDP1 CPT | KB-3-1 tox | HT1080NT lethal
COC(C[C@H]1O[C@H]1C(=O)[C@@H](C)OCc1ccccc1)OC | ? | - | - | 10µM | - | -
COc1ccc(OC)c(NC(=O)c2cc(OC(C)=O)cc(C(=O)Nc3cc(OC)ccc3OC)c2)c1 | 10.3µM | ? | - | ? | - | -
Cc1nc(NC(=O)C(C)(C)C)sc1-c1csc(N)n1 | 23.1µM | - | - | ? | - | -
CCOC(=O)C1(CCCc2ccccc2)CCN(C(=O)c2ccoc2)CC1 | ? | ? | - | - | - | -
CN(Cc1ccccc1)C(=O)c1ccc(NC(=O)Cc2ccc(NC(=O)C3CCN(C(=O)c4ccccc4)CC3)cc2)cc1 | ? | - | - | ? | - | -
Cc1cc(CC(C)C)n(-c2nc3ccccc3c(=O)n2OCc2ccccc2)n1 | ? | 9.2µM | - | ? | ? | -
COc1ccccc1-c1cc(C(F)(F)F)n2ncc(C(=O)N3CCc4ccccc4C3)c2n1 | 23µM | ? | - | ? | - | -
Cc1nc2ncnn2c(C)c1CCC(=O)NCc1cccc(Cl)c1 | - | - | . | - | - | .
CCCCOC(=O)c1ccc(NC(=O)c2cc(-c3cccs3)on2)cc1 | ? | - | . | - | - | .
CC1(C)Cc2c(sc(NC(=O)COc3cccc4ccccc34)c2C#N)C(C)(C)N1 | 13µM | - | 14.6µM | 10.3µM | ? | 9.2µM
COc1ccccc1-c1ccnc(-n2ncc(C(=O)N[C@H]3CCCCNC3=O)c2C2CC2)n1 | 21µM | . | . | ? | . | .
CC(C)(C)c1ccc(C(=O)N2CCOC23CCCCC3)cc1 | 13µM | - | - | 15µM | - | -
O=[N+]([O-])c1cccc(NC(=S)Nc2nc(-c3ccccc3Cl)cs2)c1 | 18µM | - | 18µM | ? | ? | ?
c1ccc(OCc2nnc3ccc(-c4ccccc4)nn23)cc1 | . | - | . | . | - | .
COC(=O)c1c(-c2ccsc2)sc2ccc(-c3cc(OC)c(OC)c(OC)c3)cc12 | 9.2µM | - | - | ? | - | -
Cc1cccc(CCNC(=O)c2cc3c(=O)n(C)c4ccccc4c3n2C)c1 | ? | - | . | ? | - | .
COc1cc(=O)n2c(c1C(=O)NC(C)c1ccco1)CCN(Cc1ccccc1Cl)CC2 (configuration not stated) | - | . | . | - | . | .
COc1ccc(S(=O)(=O)N(C)c2ccc(C(=O)Nc3ccccc3C(=O)N3CCOCC3)cc2)cc1OC | - | - | - | ? | - | -
CC(C(=O)NCCc1ccccc1)N1c2cccc3cccc(c23)S1(=O)=O (configuration not stated) | - | - | - | ? | - | -
CC(=O)Nc1sc(C)c(C)c1C(=O)OCC(=O)N(CC(C)C)c1c(N)n(Cc2ccccc2)c(=O)[nH]c1=O | 5.8µM | - | - | 23µM | ? | -
Cc1ccc2cc(CN(Cc3nnnn3C3CCCC3)C3CCCCC3)c(=O)[nH]c2c1C | - | - | - | - | - | -
Cc1cccc(NC(=O)c2nc[nH]c2C(=O)NCCCNC(=O)c2[nH]cnc2C(=O)Nc2cccc(C)c2)c1 | ? | - | - | - | - | -
O=C(NCC1CCN(Cc2ccccc2)CC1)[C@H]1O[C@@H](n2ccc(=O)[nH]c2=O)[C@H](O)[C@@H]1O | - | - | - | - | - | -
CCOC(=O)c1c(N)n(-c2ccc(C)c(C)c2)c2nc3ccccc3nc12 | . | - | . | . | - | .
COc1ccc(CN(C)C(=O)[C@H]2O[C@@H](n3ccc(N)nc3=O)[C@H](O)[C@@H]2O)cc1OC | - | - | - | - | - | -
SMILES | TDP1 cell noCPT | KB-V1 cytotox | HT1080 IDH1KD tx | DT40 TDP1 CPT | KB-3-1 tox | HT1080NT lethal
O=C1/C(=C\c2ccccc2)CCC/C1=C/c1ccccc1 | 18µM | ? | ? | 21µM | ? | ?
COc1ccccc1NS(=O)(=O)c1cccc(NC(=O)c2[nH]c(C)c(C(C)=O)c2C)c1 | 16µM | ? | - | ? | ? | -
Cc1ccc(C)c(NC(=O)CN2C(=O)CCc3cc(S(=O)(=O)N4CCCCC4)ccc32)c1 | ? | - | . | ? | - | .
CCC1CCCCN1S(=O)(=O)c1ccccc1 (configuration not stated) | ? | - | - | ? | - | -
Cc1cc2nc(/C=C/c3cccnc3)[nH]c2cc1C | 0.0184µM | 0.259µM | 0.581µM | 0.0184µM | 1.16µM | 0.517µM
CCn1nc(C)cc1C(=O)N1CCC2(CC1)c1ccccc1[C@@H](NC(=O)c1cccnc1)[C@@H]2O | - | . | . | -[9.04 µM] | . | .
Cc1cc(NC(=S)NC(=O)c2ccccc2)ccc1-c1cc2ccccc2oc1=O | 2.9µM | ? | - | 3.3µM | ? | ?
CC(=O)Nc1cc(-c2cccc(C(=O)NCCO)c2)cn2c(-c3ccc(F)c(Cl)c3)cnc12 | 23.1µM | - | - | 29.1µM | - | -
CCc1cc2c(=O)c(-c3nc4ccccc4n3C)coc2c(CN2CCC(C)CC2)c1O | 6.51µM | - | - | ? | - | -
CCCCn1nnnc1C1(C)CCC(=O)N1CCc1ccccc1F (configuration not stated) | - | ? | - | - | - | -
CC1(C)Cc2nc3sc4c(SCC(=O)O)ncnc4c3cc2CO1 | ? | ? | - | - | - | -
Cc1ccc([C@@H]2C[C@H]3[C@@H](CN2S(=O)(=O)c2ccc(Cl)cc2)C(=O)C[C@@H](c2ccc(Cl)cc2)N3S(=O)(=O)c2ccccc2C)cc1 | ? | - | - | - | - | -
Fc1cccc(NC(=S)NC2CCCCCCC2)c1 | ? | - | - | 23µM | - | -
CCN(C(=O)CSc1nnc2nc(C)cc(C)n12)c1ccccc1 | - | ? | - | - | - | -
COc1ccc(NC(=S)Nc2ccc(S(=O)(=O)N3CCCCC3)cc2)cc1 | ? | - | - | ? | - | -
COc1ccc(CN2CCNC(=O)C2CC(=O)NCCc2nc(C)c(C)s2)cc1C (configuration not stated) | - | - | - | - | ? | -
COc1ccc(NC(=O)c2cc(-c3cc(C)cc(C)c3O)n[nH]2)cc1Cl | ? | ? | ? | 20.6µM | ? | -
CCOc1cccc(-c2nnc3sc(-c4cccs4)nn23)c1 | 13µM | 5.2µM | - | 15µM | - | -
COc1ccc(NC(=O)Cn2c(=O)n(C(C)C)c(=O)c3oc4ccccc4c32)cc1Cl | 16µM | . | . | ? | . | .
